LGR2 inh: inhibitors of bursicon-induced LGR2 CRE-luciferase signal, primary screen, cell-based, HEK293, CRE-luciferase reporter, bursicon stimulation. bursicon-stimulated, 4 h. inhibition, % at 9.99 µM. Drosophila bursicon receptor LGR2 (rickets). AID 720647, 2013. actives 0.35% (n = 380,000);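 active means drop in luminescence signal, shown as inhibition above about 50% in the replicate tests, limit read from the data, passing the limit was not always enough; inconclusive means probably only some replicates passing the limit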;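 further: agonist challenge used bursicon conditioned medium at about half maximal strength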
TROY signal inh: inhibitors of TROY-driven NF-kB signaling, primary screen, Q293 LMP1-TROYcd cells, NF-kB luciferase, uHTS; inhibition, % at 10 µM; actives 0.98% (n = 360,000); Q293 LMP1-TROYcd NF-kB luciferase reporter, 4 h;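 active means compounds whose plate-normalised and pattern-corrected inhibition of the luciferase reporter signal at the single screening dose is 50% or more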
LMP1 NFkB inh: EBV LMP1-driven NF-kappaB luciferase reporter inhibitors, primary screen, cell-based, luminescence, single point | actives 0.69% (n = 350,000) | LMP1-induced NF-kappaB luciferase reporter cells | inhibition, % at 12.5 µM | AID 504558, 2011; in the data active means inhibition above about 41%; inconclusive means no clear call, values can overlap the other calls;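 further: 0% = neutral control wells and 100% = reference inhibitor control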
TWEAK-Fn14 inh: inhibitors of TWEAK-Fn14 signaling, primary screen, luciferase reporter cells, uHTS. TWEAK-stimulated Fn14 reporter cells, luciferase luminescence, 8 h. inhibition, % at 10 µM. actives 2% (n = 360,000); in the data active means inhibition above about 50%
EWS-Fli block: EWS/Fli-driven NR0B1 reporter inhibitors, primary screen, A673 cells, NR0B1 luciferase, luminescence, MLPCN library | actives 0.67% (n = 350,000) | viability-normalised | inhibition, % at 12.6 µM;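 active means mean inhibition of at least 50% after viability correction, with every replicate also passing that limit; inconclusive means mean reaches 50% but only one of two replicates passes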;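 further: firefly luciferase signal divided by Alamar Blue viability fluorescence both relative to DMSO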
PAX8 reporter: inhibitors of PAX8-driven TPO luciferase reporter, primary screen, RMG-I cells, single concentration; actives 1.2% (n = 360,000); inhibition, % at 12.6 µM; SteadyGlo, 24 h;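 active means mean replicate inhibition at least 60% with every replicate also reaching 60%; inconclusive means only one of the two criteria is met; inactive means mean below 60% and not all replicates reaching 60%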;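 further: luciferase light reporting Pax8 driven TPO promoter activity; plate controls were median of neutral control wells for no effect and mitoxantrone controls for full effect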
The depositor's hits bear a star; ? = inconclusive; · = no result given. Rows were chosen to be rich in hits. Some 3.2% of all compounds tested hit in one or more screens of this group.

SMILES | LGR2 inh | TROY signal inh | LMP1 NFkB inh | TWEAK-Fn14 inh | EWS-Fli block | PAX8 reporter
O=C(/C=C/c1ccc(Cl)cc1)c1ccc([N+](=O)[O-])o1 | 1.5 | 30.6 | 2.1 | 88.1* | 25.0 | 15.3
CCCCCCCOC(=O)C[N+](C)(C)CCOC1CC2CCC1(C)C2(C)C (stereo not drawn) | 22.5 | 63.1* | 10.7 | 46.0 | 67.4* | 46.3
N#C[C@@H]1[C@H](c2ccc(C#Cc3ccccc3F)cc2)[C@H](CO)N1C(=O)C1CCCC1 | 21.7 | · | · | · | 1.1 | 39.7
Oc1[nH]c2ccccc2c1C=Nc1ccc2c(c1)OCCO2 | · | 81.1* | -35.0 | 42.7 | · | ·
O=C1C(Br)=C(c2ccccc2)C(c2ccccc2)=C1c1ccccc1 | · | -3.7 | 4.1 | 56.5* | · | ·
CCCNC(=O)[C@@H]1[C@@H](CO)[C@@H]2Cn3c(ccc(-c4ccccc4)c3=O)[C@H]1N2Cc1ccccc1F | 5.0 | · | · | · | -7.2 | ·
CC(=O)c1c(C)[nH]c(C(=O)OCCOc2ccccc2)c1C | 67.5* | 61.6* | 33.0 | -19.4 | -15.2 | 17.9
O=C(Nc1ccccn1)c1ccc(Cl)c(S(=O)(=O)N2CCc3ccccc32)c1 | 6.4 | 32.8 | 20.9 | 56.3* | -21.1 | 27.4
N#C[C@H]1[C@H](c2ccc(C#Cc3ccccc3F)cc2)[C@H](CO)N1C(=O)C1CC1 | 61.9* | · | · | · | -35.6 | 1.9
Cc1cc(=O)[nH]c(SCC(=O)Nc2cccc3ccccc23)c1C#N | · | 51.8* | -0.9 | 15.3 | 12.2 | ·
CC1=CC(C)(C)Nc2ccc(OC(=O)CN3C(=O)c4cccc5cccc(c45)C3=O)cc21 | -22.3 | 5.1 | 2.4 | 51.9* | · | ·
CCC(=O)N(C)C[C@H]1Oc2cc(C#CCOC)ccc2S(=O)(=O)N([C@@H](C)CO)C[C@@H]1C | 28.6 | · | · | · | -6.5 | ·
CCOc1ccc2c(c1)C(C)=CC(C)(C)N2S(=O)(=O)c1ccc(F)cc1 | 7.4 | 18.7 | 0.4 | -8.6 | 61.6* | 43.5
C[C@H]1CN([C@@H](C)CO)C(=O)c2cc(C#CCN(C)C)cnc2O[C@H]1CN(C)C(=O)c1ccc(F)cc1 | 6.4 | · | · | · | -12.0 | ·
CN(C)c1ccc(/C=C(\C#N)c2ccccc2)cc1 | · | -18.6 | 4.9 | 28.2 | · | ·
O=C(C[C@H]1C[C@@H]2c3cc(NC(=O)Nc4ccc(C(F)(F)F)cc4)ccc3O[C@@H]2[C@@H](CO)O1)NCCc1ccccc1 | 29.4 | · | · | · | 38.1 | 98.8*
CC1(C)c2ccccc2N2CC(=O)N[C@@]21/C=C/C=C/c1ccccc1 | 3.9 | 8.7 | -4.0 | 20.1 | 14.7 | 26.3
C[C@@H]1CCCCO[C@H](CN(C)C)[C@H](C)CN([C@H](C)CO)C(=O)c2cc(NC(=O)CCCN(C)C)ccc2O1 | -0.8 | · | · | · | -7.8 | -9.9
CC12C(=O)N(c3nccs3)C(=O)C1(C)C1CCC2O1 (stereo not drawn) | -6.7 | -20.5 | · | 0.9 | 8.3 | -10.2
O=C(N/N=C/c1cccc(F)c1)c1c(O)c2ccccc2[nH]c1=O | -4.5 | 22.8 | 9.3 | 58.0* | · | -4.4
OC[C@@H]1[C@H](c2ccc(-c3ccc(F)cc3)cc2)[C@@H]2CN(CCC(F)(F)F)CCCCN12 | -5.2 | · | · | · | · | 93.4*
CC(C)n1c2ccccc2c2cc([N+](=O)[O-])ccc21 | 13.1 | 12.0 | -2.5 | -2.0 | -0.2 | -2.2
N#CCCn1cc(/C=N/NC(N)=S)c(-c2ccc(-c3ccccc3)cc2)n1 | ? | 13.0 | -12.5 | 50.7* | 6.1 | 0.8
C[C@@H]1CN([C@@H](C)CO)C(=O)Cc2cc(NC(=O)C3CC3)ccc2O[C@@H]1CN(C)C(=O)Nc1cccc2ccccc12 | 2.0 | · | · | · | 13.2 | 22.1
COc1cccc(NC(=O)c2cc3ccccc3oc2=O)c1 | 25.2 | 22.4 | 27.8 | 85.7* | 33.1 | -108.3
SMILES | LGR2 inh | TROY signal inh | LMP1 NFkB inh | TWEAK-Fn14 inh | EWS-Fli block | PAX8 reporter
C[C@@H]1CN([C@@H](C)CO)C(=O)c2cc(NC(=O)Nc3ccc(F)cc3)ccc2O[C@@H]1CN(C)C(=O)Nc1cccc2ccccc12 | 1.8 | · | · | · | 16.0 | 74.8*
COc1ccc(-c2cc(CCCC(=O)NCc3ccccn3)no2)cc1 | -2.9 | 17.6 | -4.5 | 86.5* | 22.1 | 0.7
Cc1cccc(NC(=O)Nc2ccc3c(c2)C(=O)N(C)[C@H]2CC[C@@H](CC(=O)NCc4ccccc4Cl)O[C@@H]2CO3)c1 | -8.2 | · | · | · | -14.1 | 16.0
COCC(=O)Nc1ccc2c(c1)[C@H]1C[C@H](CC(=O)N(C)C)O[C@@H](CO)[C@H]1O2 | -14.9 | · | · | · | -6.6 | -4.1
Cc1ccc(OCC(=O)Nc2cccc(S(=O)(=O)N3CCCC3)c2)cc1C | 11.0 | 4.9 | 5.1 | 0.4 | -15.0 | -9.9
Cc1ccc(/C=C/C(=O)O)cc1S(=O)(=O)NCCO | 1.5 | 27.5 | 2.8 | -0.2 | · | ·
CCCNC(=O)Nc1ccc2c(c1)C(=O)N(C)C[C@@H](OC)[C@H](C)CN(C(=O)C1CCCC1)[C@H](C)CO2 | -40.5 | · | · | · | -2.4 | -9.6
O=C(c1ccccn1)N1C[C@H]2[C@@H](c3ccccc31)[C@H](CO)N2C(=O)Cc1ccccc1 | 5.0 | · | · | · | -3.4 | -2.4
O=C(C[C@H]1C=C[C@H](NS(=O)(=O)c2ccc(F)cc2)[C@@H](CO)O1)NCCN1CCCCC1 | -4.6 | · | · | · | 5.3 | -14.7
C[C@@H]1CN([C@@H](C)CO)C(=O)c2cc(NS(=O)(=O)c3ccccc3)ccc2O[C@@H]1CN(C)S(=O)(=O)c1cccs1 | -11.1 | · | · | · | 6.9 | -3.3
Cc1ccc(NC(=O)COc2ccccc2C(N)=O)cc1S(=O)(=O)N1CCCCCC1 | 19.8 | 43.8 | 22.4 | 58.1* | 26.1 | 25.6
CCCCC(=O)Nc1cc2nn(-c3ccc(OC)cc3)nc2cc1C | 9.7 | -33.4 | -13.6 | -43.0 | -59.9 | ·
C[C@@H]1CN([C@H](C)CO)S(=O)(=O)c2ccc(-c3cccc(C#N)c3)cc2O[C@H]1CN(C)Cc1cccc(F)c1 | 19.2 | · | · | · | 31.5 | 50.5
COc1ccc2c3c(n(C)c2c1)[C@@H](CO)N(C(=O)CN(C)C)CC31CCN(Cc2nccs2)CC1 | -6.4 | · | · | · | -9.8 | ·
C[C@H](CO)N1C[C@H](C)[C@@H](CN(C)C(=O)c2cccnc2)Oc2ncc(-c3ccc(C#N)cc3)cc2C1=O | 20.4 | · | · | · | -10.0 | -10.6
C[C@@H]1CN([C@@H](C)CO)C(=O)c2ccccc2-c2ccccc2CO[C@H]1CN(C)Cc1ccccc1C(F)(F)F | 14.2 | · | · | · | 23.2 | 79.0*
CCCOC(c1ccccc1)(c1ccc(C(F)(F)F)cc1)C(Oc1nc(C)cc(C)n1)C(=O)O (stereo not drawn) | -1.5 | 27.4 | 42.8* | 60.7* | 3.1 | 50.7
Cc1ccc(N(C)S(=O)(=O)c2ccc(-c3cnc(C4CC4)o3)cc2)cc1 | -14.4 | 4.3 | 6.0 | -6.7 | 51.9* | 40.6

Compound activity as filed in PubChem BioAssay.
